{"source": "PubChem BioAssay AID743325", "about": "(National Center for Advancing Translational Sciences (NCATS), 2014)", "note": "Activity calls are given as the source filed them. Calls follow the shape of the full dose curve. Numbered stars: 1 amine (or outer) side, 2 acyl side, 3 side chain; on linkers, the order of the positions; unused ones are H or OH. Bridge positions count the residues as written; N and C are the ends. Square brackets hold non-standard residues; d marks the D form. Peptide text beside a SMILES is read from it. I, II: the chains in the order shown. Actinocin(9to1) = Cc1c2oc3c(C)ccc(C(=O)[*:1])c3nc-2c(C(=O)[*:2])c(N)c1=O; NMeV = CN[CH](C(=O)O)C(C)C; Sar = CNCC(=O)O"}
{"test": "qHTS profiling of Chloroquine Analogs as inhibitors of Plasmodium falciparum (3D7) proliferation", "conditions": "activity change, negative = inhibition: at 28.7 µM (top of the series) unless noted", "excerpt": "Plasmodium falciparum is a virulent malarial parasite that kills 1-2 million people worldwide each year. Transmitted by mosquitoes, the sporozoite form of the parasite enters the blood stream to infect hepatocytes, where they become merozoites that infect red blood cells (erythrocytes). Within erythrocytes, merozoites begin a […] cycle of growth and division, after which the parasite is released to infect new red blood cells. Gametocytes, which form within erythrocytes as well, circulate in the bloodstream and are ingested by the mosquito, thereby completing the life cycle. To profile malarial isolates for differential chemical responses and to identify inhibitors of malarial growth, an assay that measures P. falciparum growth and replication within erythrocytes was employed. This assay uses a DNA binding fluorescent dye (SYBR Green) to detect parasite DNA following cell lysis. Because mature erythrocytes lack DNA, only Plasmodium-derived DNA is detected.\nThe SYBR Green viability assay was adapted from a method described previously (Plouffe et al., 2008). For screening 3 ul culture medium was dispensed into 1536 well black clear bottom plates (Aurora Biotechnologies) using a Multidrop Combi (Thermo Fisher Scientific Inc.), 23 nL compounds in DMSO were added by a pin tool (Kalypsys), and 5 ul of erythrocytes infected with P. falciparum (0.3% parasitemia, 2.5% hematocrit final concentration) were added. The plates were incubated at 37 C in a humidified incubator in 5% CO2 for 72 h, and 2 ul lysis buffer (20 mM Tris HCl, 10 mM EDTA, 0.16% saponin, 1.6% triton X, 10X SYBR Green I supplied as 10,000X […] by Invitrogen) was added to each well. The plates were mixed for 25 sec with gentle shaking and incubated overnight at room temperature in the dark. The following morning, fluorescence intensity at 485(14) nm excitation and 535(25) nm emission wavelengths was measured on an EnVision (Perkin Elmer) plate reader. Plate reads were normalized relative to the control inhibitor (0.29 uM artemisinin) and vehicle (DMSO) wells present on each plate and then corrected by an algorithm using vehicle-only control plates at the beginning and end of the compound plate stack."}
{"smiles": "C[N+]1(C)CCC(=C(c2ccccc2)c2ccccc2)CC1", "activity change, negative = inhibition": "-94.2% [at 14.2 µM]"}
{"smiles": "C[C@@H]1CC[C@H]2[C@@H](C)C(=O)O[C@@H]3OC4(C)CC[C@@H]1C32OO4", "note": "(some centres not stated)", "activity change, negative = inhibition": "-99.4% [at 57.5 µM]"}
{"smiles": "Cc1c2oc3c(C)ccc(C(=O)NC4C(=O)NC(C(C)C)C(=O)N5CCCC5C(=O)N(C)CC(=O)N(C)C(C(C)C)C(=O)OC4C)c3nc-2c(C(=O)NC2C(=O)NC(C(C)C)C(=O)N3CCCC3C(=O)N(C)CC(=O)N(C)C(C(C)C)C(=O)OC2C)c(N)c1=O", "note": "(configuration not stated) (I: TVP[Sar][NMeV] / II: TVP[Sar][NMeV]; ester I:1-I:C, II:1-II:C; linker I:N-II:N via Actinocin(9to1); configuration not given here)", "Potency": "0.0021 µM (active)"}
{"smiles": "C=CC(C)=C[C@@]1(C)SC(=O)C(C)=C1O", "activity change, negative = inhibition": "-4.55% (inactive)"}
{"smiles": "C[C@H]1c2cccc(O)c2C(O)=C2C(=O)[C@]3(O)C(O)=C(C(N)=O)C(=O)[C@@H](N(C)C)[C@@H]3[C@@H](O)[C@@H]21", "Potency": "8.41 µM (active)"}
{"smiles": "CC(=O)N(O)CCCP(=O)(O)O", "Potency": "0.266 µM (active)"}
{"smiles": "COc1ccc(CCN(C)CCCC(C#N)(c2ccc(OC)c(OC)c2)C(C)C)cc1OC", "note": "(configuration not stated)", "activity change, negative = inhibition": "-55% (inactive)"}
{"smiles": "CN(C)CC/C=C1\\c2ccccc2COc2ccccc21", "Potency": "2.02 µM (active)"}
{"smiles": "COc1cc(C=CC(=O)CC(=O)C=Cc2ccc(O)c(OC)c2)ccc1O", "Potency": "8.41 µM (active)"}
{"smiles": "COc1cccc(CCc2ccccc2OCC(CN(C)C)OC(=O)CCC(=O)O)c1", "note": "(configuration not stated)", "Potency": "2.98 µM (active)"}
{"smiles": "CN1CCN(CCCN2c3ccccc3Sc3ccc(S(=O)(=O)N(C)C)cc32)CC1", "Potency": "0.716 µM (active)"}
{"smiles": "O=C(Nc1ccc(Cl)cc1)Nc1ccc(Cl)c(Cl)c1", "activity change, negative = inhibition": "-102%"}
{"smiles": "COc1ccc2nc3cc(Cl)ccc3c(Nc3cc(CN4CCCC4)c(O)c(CN4CCCC4)c3)c2n1", "activity change, negative = inhibition": "-101%"}
{"smiles": "C[C@H](N)CN1CCc2ccc(Br)cc21", "Potency": "1.68 µM (active)"}
{"smiles": "NC(=NCc1ccccc1)NC(=O)c1nc(Cl)c(N)nc1N", "activity change, negative = inhibition": "-99.4%"}
{"smiles": "COc1ncnc(NS(=O)(=O)c2ccc(N)cc2)c1OC", "Potency": "1.5 µM (active)"}
{"smiles": "CC(C)N=C(N)N=C(N)Nc1ccc(Cl)cc1", "Potency": "0.0266 µM (active)"}
{"smiles": "CNCCC(Oc1ccccc1OC)c1ccccc1", "note": "(configuration not stated)", "activity change, negative = inhibition": "-93.6%"}
{"smiles": "OB1OCc2cc(F)ccc21", "activity change, negative = inhibition": "198% (inactive)"}
{"smiles": "CN1CC[C@H](CN2c3ccccc3Sc3ccccc32)C1", "activity change, negative = inhibition": "-79.7% (inactive)"}
{"smiles": "C/C(=C\\c1csc(C)n1)[C@@H]1C[C@@H]2O[C@]2(C)CCC[C@H](C)[C@H](O)[C@@H](C)C(=O)C(C)(C)[C@@H](O)CC(=O)O1", "activity change, negative = inhibition": "35.6% (inactive)"}
{"smiles": "CNC(=O)c1cc(Oc2ccc(NC(=O)Nc3ccc(Cl)c(C(F)(F)F)c3)cc2)ccn1", "activity change, negative = inhibition": "-100%"}
{"smiles": "CCOc1ccccc1O[C@H](c1ccccc1)[C@H]1CNCCO1", "activity change, negative = inhibition": "192% (inactive)"}
{"smiles": "CN1C[C@H](C(=O)N[C@]2(C)O[C@@]3(O)[C@@H]4CCCN4C(=O)[C@H](Cc4ccccc4)N3C2=O)C[C@@H]2c3cccc4[nH]cc(c34)C[C@H]21", "Potency": "0.53 µM (active)"}
{"smiles": "C[C@@H]1CCC2[C@@H](C)[C@@H](O)O[C@@H]3O[C@@]4(C)CC[C@@H]1[C@@]23OO4", "note": "(some centres not stated)", "activity change, negative = inhibition": "-101%"}
{"smiles": "C[C@H]1[C@@H](OC(=O)CCC(=O)O)O[C@@H]2OC3(C)CC[C@H]4[C@H](C)CC[C@@H]1[C@@]24OO3", "activity change, negative = inhibition": "-101%"}
{"smiles": "Cn1cncc1[C@@](N)(c1ccc(Cl)cc1)c1ccc2c(c1)c(-c1cccc(Cl)c1)cc(=O)n2C", "Potency": "1.68 µM (active)"}
{"smiles": "O=C1C(=O)c2ccccc2C(O)=C1C1CCC(c2ccc(Cl)cc2)CC1", "note": "(configuration not stated)", "Potency": "0.0007 µM (active)"}
{"smiles": "C=Cc1c(C)c2cc3nc(cc4[nH]c(cc5nc(cc1[nH]2)C(C)=C5CCC(=O)OC)c(CCC(=O)O)c4C)[C@@]1(C)C3=CC=C(C(=O)OC)[C@H]1C(=O)OC", "activity change, negative = inhibition": "179% [at 14.2 µM] (inactive)"}
{"smiles": "COc1cc2c(cc1C(F)(F)F)N(C(=O)Nc1cc(F)cc(-c3cccnc3)c1)CC2", "Potency": "3.76 µM (active)"}
{"smiles": "CO[C@H]1O[C@@H]2O[C@@]3(C)CC[C@@H]4[C@@H](C)CC[C@@H]([C@H]1C)[C@@]24OO3", "activity change, negative = inhibition": "167% (inactive)"}
{"smiles": "C=C[C@@H]1CN2CCC1C[C@@H]2C(O)c1ccnc2ccc(OC)cc12", "note": "(some centres not stated)", "activity change, negative = inhibition": "-97.6%"}
{"smiles": "CC1=CC(=O)c2ccccc2C1=O", "activity change, negative = inhibition": "205% (inactive)"}
{"smiles": "CCc1nc(N)nc(N)c1-c1ccc(Cl)cc1", "activity change, negative = inhibition": "-98.9%"}
{"smiles": "CN(C)c1ccc2nc3ccc(=[N+](C)C)cc-3sc2c1", "Potency": "0.0043 µM (active)"}
{"smiles": "CCCCCCCCCCOc1cc2c(=O)c(C(=O)OCC)c[nH]c2cc1OCC", "activity change, negative = inhibition": "208% (inactive)"}
{"smiles": "C#C[C@]1(O)CC[C@@H]2[C@H]3CCC4=CC(=O)CC[C@H]4[C@H]3C(=C)C[C@@]21CC", "activity change, negative = inhibition": "177% (inactive)"}
